Experimental data reported in the supplement of paper PMC11732987, “Enantioselective OTUD7B fragment discovery through chemoproteomics screening and high-throughput optimisation” (Communications Chemistry, 2025).

Key:
Assay in all cases: log2 ratio of Biotin-Ahx-Ub-VS probe labelling (compound/DMSO); higher = less target engagement, active = hit call of the paper (q ≤ 0.05, log2 ratio ≤ -1)
Conditions in all cases: treatment time: 3 h
[1] = compound: CCC1N(CCc2sccc12)C(=O)CCl
Outline: (§1)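 HEK293T lysate (495 µg per sample, in Tris/CHAPS/IGEPAL buffer with protease inhibitors) was exposed in triplicate to compound at 50 or 200 µM, or to DMSO, for 3 h, then to Biotin-Ahx-Ub-VS (0.5 µM final) for 1 h. The labelled DUBs were enriched on NeutrAvidin, digested with LysC and trypsin, and analysed by diaPASEF LC-MS/MS. Average base-two log ratios of compound over DMSO came from median-normalised label-free quantities by unpaired t-test. Only proteins with at least 2 unique peptides were used.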

[2] = compound: CN1c2ccccc2C(CS1(=O)=O)NC(=O)CCl
Outline: as §1

[3] = compound: Cl.ClCC(=O)N1CCc2ncncc2C1
Outline: as §1

[4] = compound: Cl.Cn1ncc2C(CCCc12)NC(=O)CCl
Outline: as §1

[5] = compound: ClCC(=O)NC1CCOc2ccccc12
Outline: as §1

[6] = compound: ClCC(=O)NC1CCCc2ccccc12
Outline: (§2)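 Spectronaut label-free, global-median-normalised protein quantities underlie these values, which are average ratios of compound to vehicle from an unpaired t-test. They are reported as log2 and include only proteins identified by two or more unique peptides. Samples of HEK293T lysate (495 µg) were treated in triplicate with a compound concentration series or vehicle for 3 h, then labelled with Biotin-Ahx-Ub-VS at 0.5 µM final for 1 h before NeutrAvidin enrichment, LysC and trypsin digestion, and diaPASEF LC-MS/MS.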

[7] = compound: ClCC(=O)N[C@@H]1CCCc2ccccc12
Outline: as §2

[8] = compound: ClCC(=O)N[C@H]1CCCc2ccccc12
Outline: as §2

[9] = compound: CCC1N(CCc2cc(OC)c(Cl)cc12)C(=O)CCl
Outline: as §1

[10] = compound: CCCC1N(CCc2cc(OC)c(OC)cc12)C(=O)CCl
Outline: as §1

Measured: log2 ratio of Biotin-Ahx-Ub-VS probe labelling

PSMD7 (UniProt P51665)
Chain of UniProt P51665 (P51665 whole entry): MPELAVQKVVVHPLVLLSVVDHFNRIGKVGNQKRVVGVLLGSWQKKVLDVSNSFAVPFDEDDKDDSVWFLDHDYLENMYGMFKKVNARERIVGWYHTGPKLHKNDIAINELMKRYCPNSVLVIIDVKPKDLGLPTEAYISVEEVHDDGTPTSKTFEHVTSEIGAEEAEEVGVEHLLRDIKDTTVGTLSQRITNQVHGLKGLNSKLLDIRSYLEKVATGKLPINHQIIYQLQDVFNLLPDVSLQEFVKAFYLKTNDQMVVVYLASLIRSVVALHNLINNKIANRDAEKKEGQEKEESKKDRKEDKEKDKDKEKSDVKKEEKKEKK
inactive: [1]; compound concentration: 50uM 0.0196 | [1]; compound concentration: 200uM -0.639 | [2]; compound concentration: 50uM -1.31 | [2]; compound concentration: 200uM 0.533 | [3]; compound concentration: 50uM -3.61 | [3]; compound concentration: 200uM 0.0399 | [4]; compound concentration: 50uM 0.173 | [4]; compound concentration: 200uM 0.483 | [5]; compound concentration: 50uM 1.07 | [5]; compound concentration: 200uM 1 | [6]; compound concentration: 0.78uM -0.113 | [6]; compound concentration: 1.56uM -0.191 | [6]; compound concentration: 3.13uM -0.247 | [6]; compound concentration: 6.25uM -0.311 | [6]; compound concentration: 12.5uM -0.243 | [6]; compound concentration: 25uM -0.439 | [6]; compound concentration: 50uM -0.166 | [6]; compound concentration: 100uM 0.0296 | [6]; compound concentration: 200uM -0.486 | [7]; compound concentration: 0.78uM -0.113 | [7]; compound concentration: 1.56uM 0.319 | [7]; compound concentration: 3.13uM 0.0163 | [7]; compound concentration: 6.25uM -0.0645 | [7]; compound concentration: 12.5uM 0.0151 | [7]; compound concentration: 25uM 0.0566 | [7]; compound concentration: 50uM -0.252 | [7]; compound concentration: 100uM 0.0397 | [7]; compound concentration: 200uM 0.357 | [8]; compound concentration: 0.78uM 0.0931 | [8]; compound concentration: 1.56uM 0.0292 | [8]; compound concentration: 3.13uM 0.0943 | [8]; compound concentration: 6.25uM -0.111 | [8]; compound concentration: 12.5uM -0.00799 | [8]; compound concentration: 25uM -0.0922 | [8]; compound concentration: 50uM 0.0424 | [8]; compound concentration: 100uM -0.132 | [8]; compound concentration: 200uM -0.169 | [9]; compound concentration: 50uM 0.122 | [9]; compound concentration: 200uM 1.79 | [10]; compound concentration: 50uM 0.742 | [10]; compound concentration: 200uM 0.149

PRPF8 (UniProt Q6P2Q9)
inactive: [1]; compound concentration: 50uM -0.0394 | [1]; compound concentration: 200uM -0.112 | [2]; compound concentration: 50uM -0.0921 | [2]; compound concentration: 200uM -0.054 | [3]; compound concentration: 50uM 0.0381 | [3]; compound concentration: 200uM -0.119 | [4]; compound concentration: 50uM 0.0788 | [4]; compound concentration: 200uM 0.0562 | [5]; compound concentration: 50uM 0.0594 | [5]; compound concentration: 200uM -0.157 | [6]; compound concentration: 0.78uM -0.034 | [6]; compound concentration: 1.56uM -0.0309 | [6]; compound concentration: 3.13uM -0.104 | [6]; compound concentration: 6.25uM -0.01 | [6]; compound concentration: 12.5uM -0.0322 | [6]; compound concentration: 25uM -0.101 | [6]; compound concentration: 50uM -0.0882 | [6]; compound concentration: 100uM -0.0511 | [6]; compound concentration: 200uM -0.0422 | [7]; compound concentration: 0.78uM -0.0504 | [7]; compound concentration: 1.56uM -0.022 | [7]; compound concentration: 3.13uM -0.0939 | [7]; compound concentration: 6.25uM -0.0748 | [7]; compound concentration: 12.5uM -0.0604 | [7]; compound concentration: 25uM -0.0428 | [7]; compound concentration: 50uM -0.086 | [7]; compound concentration: 100uM -0.0702 | [7]; compound concentration: 200uM -0.137 | [8]; compound concentration: 0.78uM -0.0339 | [8]; compound concentration: 1.56uM -0.0293 | [8]; compound concentration: 3.13uM -0.049 | [8]; compound concentration: 6.25uM 0.0146 | [8]; compound concentration: 12.5uM -0.0785 | [8]; compound concentration: 25uM -0.109 | [8]; compound concentration: 50uM -0.0661 | [8]; compound concentration: 100uM -0.111 | [8]; compound concentration: 200uM -0.149 | [9]; compound concentration: 50uM 0.0405 | [9]; compound concentration: 200uM 0.131 | [10]; compound concentration: 50uM -0.0761 | [10]; compound concentration: 200uM -0.182

FAM105A (UniProt Q9NUU6)
Chain of UniProt Q9NUU6 (Q9NUU6 whole entry): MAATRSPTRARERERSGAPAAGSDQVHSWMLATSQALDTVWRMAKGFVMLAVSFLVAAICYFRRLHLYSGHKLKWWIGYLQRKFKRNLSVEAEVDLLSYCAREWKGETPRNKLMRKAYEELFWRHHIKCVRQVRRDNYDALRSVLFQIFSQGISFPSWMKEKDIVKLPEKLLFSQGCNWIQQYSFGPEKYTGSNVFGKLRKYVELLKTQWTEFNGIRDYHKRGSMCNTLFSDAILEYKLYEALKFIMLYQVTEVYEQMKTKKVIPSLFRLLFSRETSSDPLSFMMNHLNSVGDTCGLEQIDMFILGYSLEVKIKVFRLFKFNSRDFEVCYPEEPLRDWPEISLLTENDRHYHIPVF
inactive: [1]; compound concentration: 50uM -0.137 | [1]; compound concentration: 200uM -0.0129 | [2]; compound concentration: 50uM 0.0298 | [2]; compound concentration: 200uM 0.102 | [3]; compound concentration: 50uM -0.0634 | [3]; compound concentration: 200uM -0.355 | [4]; compound concentration: 50uM -0.00158 | [4]; compound concentration: 200uM -0.0665 | [5]; compound concentration: 50uM -0.0638 | [5]; compound concentration: 200uM -0.105 | [6]; compound concentration: 0.78uM 0.0819 | [6]; compound concentration: 1.56uM 0.102 | [6]; compound concentration: 3.13uM -0.00663 | [6]; compound concentration: 6.25uM 0.0556 | [6]; compound concentration: 12.5uM 0.00386 | [6]; compound concentration: 25uM -0.153 | [6]; compound concentration: 50uM 0.14 | [6]; compound concentration: 100uM -0.0653 | [6]; compound concentration: 200uM 0.157 | [7]; compound concentration: 0.78uM 0.0146 | [7]; compound concentration: 1.56uM 0.139 | [7]; compound concentration: 3.13uM 0.288 | [7]; compound concentration: 6.25uM 0.071 | [7]; compound concentration: 12.5uM -0.0354 | [7]; compound concentration: 25uM -0.00679 | [7]; compound concentration: 50uM 0.0826 | [7]; compound concentration: 100uM 0.0658 | [7]; compound concentration: 200uM -0.0519 | [8]; compound concentration: 0.78uM 0.122 | [8]; compound concentration: 1.56uM -0.0166 | [8]; compound concentration: 3.13uM 0.227 | [8]; compound concentration: 6.25uM 0.317 | [8]; compound concentration: 12.5uM 0.0169 | [8]; compound concentration: 25uM 0.0586 | [8]; compound concentration: 50uM -0.064 | [8]; compound concentration: 100uM 0.0853 | [8]; compound concentration: 200uM 0.091 | [9]; compound concentration: 50uM 0.0998 | [9]; compound concentration: 200uM -0.0916 | [10]; compound concentration: 50uM -0.253 | [10]; compound concentration: 200uM -0.175

USP10 (UniProt Q14694)
Chain of UniProt Q14694 (Q14694 whole entry): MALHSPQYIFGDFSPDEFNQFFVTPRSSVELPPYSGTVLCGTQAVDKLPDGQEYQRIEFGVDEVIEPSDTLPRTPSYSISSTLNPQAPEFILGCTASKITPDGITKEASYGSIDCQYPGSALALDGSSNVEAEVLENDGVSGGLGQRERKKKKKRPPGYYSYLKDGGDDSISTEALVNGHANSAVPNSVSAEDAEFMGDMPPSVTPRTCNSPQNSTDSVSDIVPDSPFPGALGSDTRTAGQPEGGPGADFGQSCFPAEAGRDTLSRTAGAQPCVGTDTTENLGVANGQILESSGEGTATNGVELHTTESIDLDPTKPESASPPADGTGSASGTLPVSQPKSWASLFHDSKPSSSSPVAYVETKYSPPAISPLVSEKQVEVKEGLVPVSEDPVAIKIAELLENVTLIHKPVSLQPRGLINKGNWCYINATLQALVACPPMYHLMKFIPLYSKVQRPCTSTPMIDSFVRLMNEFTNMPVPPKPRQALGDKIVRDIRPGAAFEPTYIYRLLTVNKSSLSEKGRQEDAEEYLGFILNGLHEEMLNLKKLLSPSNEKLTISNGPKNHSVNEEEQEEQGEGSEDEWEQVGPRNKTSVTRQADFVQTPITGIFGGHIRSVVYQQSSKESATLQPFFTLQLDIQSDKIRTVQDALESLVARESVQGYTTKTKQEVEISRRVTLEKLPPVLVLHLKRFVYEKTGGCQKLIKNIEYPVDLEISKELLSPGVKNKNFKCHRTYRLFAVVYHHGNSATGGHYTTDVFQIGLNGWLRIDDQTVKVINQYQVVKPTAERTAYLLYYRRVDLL
inactive: [1]; compound concentration: 50uM -0.19 | [1]; compound concentration: 200uM -0.0252 | [2]; compound concentration: 50uM -0.181 | [2]; compound concentration: 200uM -0.0808 | [3]; compound concentration: 50uM -0.0803 | [3]; compound concentration: 200uM -0.275 | [4]; compound concentration: 50uM -0.122 | [4]; compound concentration: 200uM 0.147 | [5]; compound concentration: 50uM 0.0122 | [5]; compound concentration: 200uM 0.0383 | [6]; compound concentration: 0.78uM -0.0342 | [6]; compound concentration: 1.56uM -0.0587 | [6]; compound concentration: 3.13uM -0.0649 | [6]; compound concentration: 6.25uM -0.0649 | [6]; compound concentration: 12.5uM -0.132 | [6]; compound concentration: 25uM -0.0689 | [6]; compound concentration: 50uM -0.0491 | [6]; compound concentration: 100uM -0.183 | [6]; compound concentration: 200uM -0.0607 | [7]; compound concentration: 0.78uM -0.0933 | [7]; compound concentration: 1.56uM -0.139 | [7]; compound concentration: 3.13uM -0.0782 | [7]; compound concentration: 6.25uM -0.0824 | [7]; compound concentration: 12.5uM -0.0687 | [7]; compound concentration: 25uM -0.0178 | [7]; compound concentration: 50uM 0.00497 | [7]; compound concentration: 100uM -0.08 | [7]; compound concentration: 200uM -0.0678 | [8]; compound concentration: 0.78uM -0.0203 | [8]; compound concentration: 1.56uM -0.0495 | [8]; compound concentration: 3.13uM -0.0618 | [8]; compound concentration: 6.25uM -0.0539 | [8]; compound concentration: 12.5uM 0.0103 | [8]; compound concentration: 25uM -0.0249 | [8]; compound concentration: 50uM -0.0723 | [8]; compound concentration: 100uM 0.0262 | [8]; compound concentration: 200uM -0.109 | [9]; compound concentration: 50uM -0.0451 | [9]; compound concentration: 200uM -0.029 | [10]; compound concentration: 50uM -0.317 | [10]; compound concentration: 200uM -0.194
